Hits are enriched below; roughly 18% of the tested compounds scored in any of these assays.
TGFb inhibitor = qHTS for Inhibitors of TGF-b; 410,000 tested, 1.2% active; Potency, µM (titrated, usually from 46.1 µM), inactives show at the top dose activity, negative = inhibition, hits mostly inhibitors; HepG2 CAGA-GFP TGF-b/SMAD3 reporter, GFP fluorescence, 18 h; TGF-beta stimulated, 500 pg/mL final; AID 588855, 2011; further: potency means the concentration at half of the fitted maximal effect; on the % scale 0 is the no-effect control and ±100 the full control effect; nearly all actives have a fitted effect of over 65% in size
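Inhibition was scored as loss of TGF-beta-induced (500 pg/mL final, 18 hours, 37 degrees C) GFP in HEPG2 cells carrying a CAGA-GFP reporter, in DMEM with 1% FBS. Well GFP was summed per cell; Activity was normalised to unstimulated and stimulated DMSO wells, then concentration-response fitting.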
HepG2 tox-1 = qHTS for Inhibitors of TGF-b: Cytotox Counterscreen; HepG2 CAGA-GFP viability, ATP luminescence, 18 h; Potency, µM (series often up to 46.1 µM), for the others: top-dose activity change, negative = cytotoxicity, most hits filed as cytotoxic; 410,000 tested, 0.76% active; AID 588856, 2011; further: potency means the concentration at half of the fitted maximal effect
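HepG2 CAGA-GFP cells (1000/well, DMEM with 1% FBS) received compound, then TGF-beta at 500 pg/mL final, and were incubated 18 hours at 37 degrees C. Viability was read by CellTiter-Glo luminescence. Media-only wells were set as complete cell-killing and DMSO as no toxicity.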
TDP1 cell CPT = qHTS for Inhibitors of human tyrosyl-DNA phosphodiesterase 1 (TDP1): qHTS in cells in presence of CPT; chicken DT40 Tdp1-/-;hTDP1 cells + 20 nM CPT, ATP luminescence, 48 h; Potency, µM (series often up to 46.2 µM), inactives show at the highest dose activity change, negative = growth inhibition, actives largely listed as inhibitors; 420,000 tested, 12% active; AID 686979, 2013; further: potency means the concentration at half of the fitted maximal effect; on the % scale 0 is the no-effect control and ±100 the full control effect; nearly all actives have a fitted effect of over 55% in size
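Cell growth measured by CellTiter-Glo luminescence after a minimum 48 h, 37 C compound exposure with 20 nM CPT in Tdp1-knockout DT40 cells stably expressing hTDP1, seeded 400/well; qHTS titration format.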
IL1B secr inh = qHTS for Inhibitors of Inflammasome Signaling: IL-1-beta AlphaLISA Primary Screen. THP-1 LPS/ATP IL-1B secretion, AlphaLISA, 16 h; active compounds read low. activity change, % at 57.5 µM. 360,000 tested, 4.7% active. AID 743279, 2014; in the data active means activity change below about -50%; inconclusive means mostly about -30% to -49%; further: on the % scale 0 is the no-effect control and ±100 the full control effect
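Secreted IL-1B measured by AlphaLISA bead assay after 16 h compound exposure of THP-1 cells; compounds (final up to 57.5 uM) added 1 h before LPS (250 ng/mL) and ATP (1.25 mM) stimulation; lower signal means less secretion.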
TDP1 cell noCPT = qHTS for Inhibitors of human tyrosyl-DNA phosphodiesterase 1 (TDP1): qHTS in cells in absence of CPT | DT40 Tdp1-/- hTDP1 cells, no CPT, ATP luminescence, 48 h | Potency, µM (series often up to 46.2 µM), for the others: top-dose activity change, negative = growth inhibition, usual class: inhibitors | 420,000 tested, 15% active; further: potency means the concentration at half of the fitted maximal effect; on the % scale 0 is the no-effect control and ±100 the full control effect; nearly all actives have a fitted effect of over 55% in size
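Camptothecin absent (DMSO only). Human TDP1-complemented DT40 knockout cells, 400 cells/well, 37 °C for minimum 48 hr; ATP measured via CellTiter-Glo, 30 min dark incubation, luminescence.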
TDP1 block = qHTS Assay for Inhibitors of Tyrosyl-DNA Phosphodiesterase (TDP1) | 350,000 tested, 0.28% active | Potency, µM (doses to about 130 µM), without a hit: top-dose activity change, negative = inhibition, actives largely listed as inhibitors | recombinant TDP1, AlphaScreen DNA substrate cleavage | AID 485290, 2010; further: potency means the concentration at half of the fitted maximal effect; on the % scale 0 is the no-effect control and ±100 the full control effect; nearly all actives have a fitted effect of over 40% in size
Target sequence (Q9NUW8 whole entry, looked up): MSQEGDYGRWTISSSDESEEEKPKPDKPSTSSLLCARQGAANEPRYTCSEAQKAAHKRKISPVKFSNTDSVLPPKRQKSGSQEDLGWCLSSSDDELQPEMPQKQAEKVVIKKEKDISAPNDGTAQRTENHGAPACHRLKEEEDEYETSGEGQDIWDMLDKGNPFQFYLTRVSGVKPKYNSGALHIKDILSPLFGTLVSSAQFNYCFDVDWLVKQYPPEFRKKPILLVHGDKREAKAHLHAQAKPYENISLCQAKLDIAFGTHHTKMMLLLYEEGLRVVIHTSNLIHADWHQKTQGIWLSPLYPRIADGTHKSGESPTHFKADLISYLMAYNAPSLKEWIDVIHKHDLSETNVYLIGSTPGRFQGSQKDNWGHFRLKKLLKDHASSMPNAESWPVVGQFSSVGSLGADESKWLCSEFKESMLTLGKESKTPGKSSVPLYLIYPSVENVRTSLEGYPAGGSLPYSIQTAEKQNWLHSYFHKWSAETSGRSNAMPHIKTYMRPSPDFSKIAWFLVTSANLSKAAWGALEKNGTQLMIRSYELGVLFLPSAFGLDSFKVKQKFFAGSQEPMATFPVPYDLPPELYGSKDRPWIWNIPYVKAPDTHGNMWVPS
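Here, a 5' biotin and 3' phosphotyrosine-FITC DNA oligonucleotide reports Tdp1 activity: intact substrate bridges AlphaScreen beads, while cleavage leaves a 3' phosphate and drops signal. All incubations at room temperature.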
TGFb confirm = qHTS for Inhibitors of TGF-b: Confirmation of Cherry Picks | shares compounds with TGFb inhibitor | Potency, µM (highest dose often 46.1 µM), for inactives: at the top dose activity, negative = inhibition, usual class: inhibitors | AID 720534, 2013 | HepG2 CAGA-GFP TGF-b reporter, GFP fluorescence, 18 h; cells stimulated with TGF-beta, 500 pg/mL | 1,600 tested, 63% active; further: potency means the concentration at half of the fitted maximal effect; on the % scale 0 is the no-effect control and ±100 the full control effect; nearly all actives have a fitted effect of over 65% in size
HepG2 tox-2 = qHTS for Inhibitors of TGF-b: Cytotox Counterscreen for Cherry Picks; shares compounds with TGFb inhibitor; HepG2 CAGA-GFP viability, ATP luminescence, 18 h; cells stimulated with TGF-beta, 500 pg/mL; Potency, µM (top dose mostly 46.1 µM), without a hit: top-dose activity, negative = cytotoxicity, usual class: inhibitors; 1,600 tested, 27% active; AID 720535, 2013; further: potency means the concentration at half of the fitted maximal effect; on the % scale 0 is the no-effect control and ±100 the full control effect; nearly all actives have a fitted effect of over 70% in size
CCL64 TGFb inh = qHTS for Inhibitors of TGF-b: CCL64 Cells Orthogonal Assay for Cherry Picks. shares compounds with TGFb inhibitor. CCL64 CAGA-GFP reporter, TGF-b stimulated, GFP fluorescence, 18 h. Potency, µM (doses to about 46.1 µM), without a hit: at the top dose activity, negative = inhibition, usual class: inhibitors. 1,600 tested, 41% active; further: potency means the concentration at half of the fitted maximal effect; nearly all actives have a fitted effect of over 65% in size
TGFb COP inh = qHTS for Inhibitors of TGF-b: Hit Validation in HepG2 Cells using COP promoter; shares compounds with TGFb inhibitor; HepG2 COP-GFP TGF-b reporter, GFP fluorescence, 18 h; cells stimulated by added recombinant TGF-beta; Potency, µM (titrated, usually from 46.1 µM), for the others: at the highest dose activity, negative = inhibition, actives largely listed as inhibitors; 1,600 tested, 3% active; further: potency means the concentration at half of the fitted maximal effect; nearly all actives have a fitted effect of over 70% in size
The depositor's hits bear a star. Unless noted, the call rests on the fitted dose curve; in most records, active means well fitted curve in the direction sought with a large enough effect; inconclusive means small, poorly fitted or top-dose-only effect, or another doubt; inactive means no such curve, though single readings can be large; an effect the other way counts as inactive or inconclusive.

What do the screens show for `COc1ccc(C(=O)Oc2cc(C)c(CN3CCOCC3)cc2C)cc1OC`?
TGFb inhibitor: 1.0%; HepG2 tox-1: 5.0%; TDP1 cell CPT: 3.0%; IL1B secr inh: 11.7; TDP1 cell noCPT: inconclusive

How did O=C(Nc1ccc(F)c(Cl)c1)c1cc(S(=O)(=O)N2CCc3ccccc3C2)ccc1F do in these assays?
TGFb inhibitor: inconclusive; HepG2 tox-1: -16.1%; TDP1 cell CPT: inconclusive; TDP1 cell noCPT: inconclusive; TDP1 block: -2.6%

How did COCc1ccc(C(=O)NC(C)c2cnn(-c3ccccc3C)c2C)o1 (configuration not stated) do in these assays?
TGFb inhibitor: 0.5%; HepG2 tox-1: -6.4%; TDP1 cell CPT: -14.2%; IL1B secr inh: 21.9; TDP1 cell noCPT: -23.9%; TDP1 block: 2.6%

What do the screens show for `NC(=O)/N=N/C(N)=O`?
TDP1 block: 14.9%

What do the screens show for `Cc1ccc(CN(Cc2ccco2)C(=O)c2ccc(Cl)cc2)o1`?
TGFb inhibitor: -10.2%; HepG2 tox-1: -6.7%; TDP1 cell CPT: -27.4%; TDP1 cell noCPT: inconclusive; TDP1 block: 11.6%

How did CN1CCC[C@H]1CCNc1ccc2c(=O)c3ccccc3n(C)c2c1 do in these assays?
TGFb inhibitor: 15.8µM*; HepG2 tox-1: -0.4%; TDP1 cell CPT: inconclusive; IL1B secr inh: -71.6*; TDP1 cell noCPT: inconclusive; TGFb confirm: inconclusive; HepG2 tox-2: inconclusive; CCL64 TGFb inh: 20.6µM*; TGFb COP inh: 62.3%

How did CC(C)(C)S(=O)(=O)/C(C#N)=N/Nc1ccc(Cl)cc1 do in these assays?
TGFb inhibitor: inconclusive; HepG2 tox-1: -32.6%; TDP1 cell CPT: inconclusive; IL1B secr inh: -20.5; TDP1 cell noCPT: 14.6µM*; TDP1 block: 2.5%; TGFb confirm: 13µM*; HepG2 tox-2: inconclusive; CCL64 TGFb inh: inconclusive; TGFb COP inh: 49.3%
